Experimental data: ChEMBL document CHEMBL1961873, “Compounds: GSK PKIS; Assays: Nanosyn kinase panel” (2012)

Assays:
[1] = molecular target: Mitogen-activated protein kinase kinase kinase kinase 4 (Homo sapiens) (UniProt O95819); details: at 1 µM;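 further: reported figure is an averaged inhibition value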
[2] = molecular target: Dual specificity mitogen-activated protein kinase kinase 1 (Homo sapiens) (UniProt Q02750); details: at 0.1 µM
[3] = molecular target: Dual specificity mitogen-activated protein kinase kinase 1 (Homo sapiens) (UniProt Q02750); details: at 1 µM
[4] = molecular target: Misshapen-like kinase 1 (Homo sapiens) (UniProt Q8N4C8); details: at 0.1 µM
[5] = molecular target: Misshapen-like kinase 1 (Homo sapiens) (UniProt Q8N4C8); details: at 1 µM
[6] = molecular target: T1, Serine/threonine-protein kinase 4 (Homo sapiens) (UniProt Q13043); details: at 0.1 µM
T1 sequence (whole entry): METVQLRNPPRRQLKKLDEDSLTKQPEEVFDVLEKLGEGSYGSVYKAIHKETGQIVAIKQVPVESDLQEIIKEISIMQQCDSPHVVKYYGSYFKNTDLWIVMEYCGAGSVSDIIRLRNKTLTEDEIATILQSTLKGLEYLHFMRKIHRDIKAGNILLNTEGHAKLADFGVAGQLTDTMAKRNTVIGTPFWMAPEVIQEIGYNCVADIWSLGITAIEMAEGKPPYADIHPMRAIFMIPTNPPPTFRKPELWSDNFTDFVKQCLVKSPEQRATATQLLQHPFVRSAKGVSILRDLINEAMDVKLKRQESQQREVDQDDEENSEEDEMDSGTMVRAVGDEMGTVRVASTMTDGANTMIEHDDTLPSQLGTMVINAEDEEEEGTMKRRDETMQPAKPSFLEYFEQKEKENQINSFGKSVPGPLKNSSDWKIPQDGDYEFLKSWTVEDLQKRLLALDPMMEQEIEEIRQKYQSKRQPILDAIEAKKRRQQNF

[7] = molecular target: T1, Serine/threonine-protein kinase 4 (Homo sapiens); details: at 1 µM
[8] = molecular target: T2, Serine/threonine-protein kinase 3 (Homo sapiens) (UniProt Q13188); details: at 0.1 µM
T2 sequence (whole entry): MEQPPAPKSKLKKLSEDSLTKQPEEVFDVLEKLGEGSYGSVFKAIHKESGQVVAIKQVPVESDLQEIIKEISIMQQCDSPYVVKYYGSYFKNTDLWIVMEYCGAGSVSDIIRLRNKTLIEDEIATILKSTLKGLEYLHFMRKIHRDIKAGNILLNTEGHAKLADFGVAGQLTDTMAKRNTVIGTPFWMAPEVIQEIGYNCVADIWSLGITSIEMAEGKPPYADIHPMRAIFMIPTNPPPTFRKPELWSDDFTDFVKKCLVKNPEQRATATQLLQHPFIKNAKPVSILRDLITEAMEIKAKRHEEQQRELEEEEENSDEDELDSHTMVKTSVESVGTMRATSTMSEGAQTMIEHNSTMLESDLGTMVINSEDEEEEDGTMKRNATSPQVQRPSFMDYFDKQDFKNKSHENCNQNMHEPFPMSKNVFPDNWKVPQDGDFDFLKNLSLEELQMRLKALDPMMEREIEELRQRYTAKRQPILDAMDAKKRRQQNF

[9] = molecular target: T2, Serine/threonine-protein kinase 3 (Homo sapiens); details: at 1 µM
[10] = molecular target: Serine/threonine-protein kinase 26 (Homo sapiens) (UniProt Q9P289); details: at 0.1 µM
[11] = molecular target: Serine/threonine-protein kinase 26 (Homo sapiens) (UniProt Q9P289); details: at 1 µM
[12] = molecular target: Serine/threonine-protein kinase PAK 1 (Homo sapiens) (UniProt Q13153); details: at 0.1 µM
Sequence of Serine/threonine-protein kinase PAK 1 (Homo sapiens) (Q13153 whole entry): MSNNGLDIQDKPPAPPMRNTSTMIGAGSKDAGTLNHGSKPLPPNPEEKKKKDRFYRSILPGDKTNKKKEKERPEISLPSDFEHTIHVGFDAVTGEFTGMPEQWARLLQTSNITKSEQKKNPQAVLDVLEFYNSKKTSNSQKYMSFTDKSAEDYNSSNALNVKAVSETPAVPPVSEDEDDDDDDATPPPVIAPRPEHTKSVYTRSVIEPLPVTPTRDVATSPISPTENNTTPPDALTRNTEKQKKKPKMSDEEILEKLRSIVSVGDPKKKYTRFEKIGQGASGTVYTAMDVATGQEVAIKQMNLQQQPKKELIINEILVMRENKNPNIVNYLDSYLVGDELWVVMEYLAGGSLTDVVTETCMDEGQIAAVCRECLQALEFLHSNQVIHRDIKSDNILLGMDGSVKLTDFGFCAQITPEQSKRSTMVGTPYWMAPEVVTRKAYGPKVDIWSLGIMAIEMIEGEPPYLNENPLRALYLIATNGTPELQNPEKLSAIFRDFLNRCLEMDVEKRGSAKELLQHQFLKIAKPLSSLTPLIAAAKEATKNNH

[13] = molecular target: Serine/threonine-protein kinase PAK 1 (Homo sapiens) (UniProt Q13153); details: at 1 µM
[14] = molecular target: Serine/threonine-protein kinase PAK 2 (Homo sapiens) (UniProt Q13177); details: at 0.1 µM
Sequence of Serine/threonine-protein kinase PAK 2 (Homo sapiens) (Q13177 whole entry): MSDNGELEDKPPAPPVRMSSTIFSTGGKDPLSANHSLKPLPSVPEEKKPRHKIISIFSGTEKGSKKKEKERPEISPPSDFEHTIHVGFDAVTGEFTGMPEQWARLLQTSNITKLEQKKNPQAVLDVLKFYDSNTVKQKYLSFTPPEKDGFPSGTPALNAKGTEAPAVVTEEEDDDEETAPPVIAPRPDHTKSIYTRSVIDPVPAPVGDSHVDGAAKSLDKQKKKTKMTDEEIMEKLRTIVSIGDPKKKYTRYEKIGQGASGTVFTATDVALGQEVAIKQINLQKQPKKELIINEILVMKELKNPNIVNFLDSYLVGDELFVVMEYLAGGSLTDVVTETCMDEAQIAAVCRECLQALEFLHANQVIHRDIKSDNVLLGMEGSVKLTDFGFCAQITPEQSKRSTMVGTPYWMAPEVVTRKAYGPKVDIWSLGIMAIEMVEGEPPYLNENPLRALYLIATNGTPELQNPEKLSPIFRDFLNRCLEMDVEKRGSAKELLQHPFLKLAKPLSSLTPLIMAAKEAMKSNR

[15] = molecular target: Serine/threonine-protein kinase PAK 2 (Homo sapiens) (UniProt Q13177); details: at 1 µM
[16] = molecular target: Serine/threonine-protein kinase PAK 3 (Homo sapiens) (UniProt O75914); details: at 0.1 µM
Sequence of Serine/threonine-protein kinase PAK 3 (Homo sapiens) (O75914 whole entry, looked up): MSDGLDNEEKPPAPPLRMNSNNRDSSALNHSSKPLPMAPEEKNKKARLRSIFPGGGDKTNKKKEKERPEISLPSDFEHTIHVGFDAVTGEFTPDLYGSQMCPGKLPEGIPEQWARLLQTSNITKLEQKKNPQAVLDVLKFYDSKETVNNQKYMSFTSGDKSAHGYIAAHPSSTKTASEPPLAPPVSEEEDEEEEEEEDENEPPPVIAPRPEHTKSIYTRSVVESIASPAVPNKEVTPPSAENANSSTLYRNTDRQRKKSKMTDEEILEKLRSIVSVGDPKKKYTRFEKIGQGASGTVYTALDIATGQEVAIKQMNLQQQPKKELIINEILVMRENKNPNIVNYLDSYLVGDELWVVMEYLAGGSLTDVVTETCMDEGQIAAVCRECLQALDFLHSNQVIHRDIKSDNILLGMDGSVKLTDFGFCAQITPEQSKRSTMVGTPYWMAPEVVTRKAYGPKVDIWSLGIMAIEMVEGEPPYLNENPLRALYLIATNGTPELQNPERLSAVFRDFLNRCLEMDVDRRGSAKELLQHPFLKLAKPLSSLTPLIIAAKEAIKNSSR

[17] = molecular target: Serine/threonine-protein kinase PAK 3 (Homo sapiens) (UniProt O75914); details: at 1 µM
[18] = molecular target: Serine/threonine-protein kinase PAK 5 (Homo sapiens) (UniProt Q9P286); details: at 0.1 µM
Sequence of Serine/threonine-protein kinase PAK 5 (Homo sapiens) (Q9P286 whole entry, looked up): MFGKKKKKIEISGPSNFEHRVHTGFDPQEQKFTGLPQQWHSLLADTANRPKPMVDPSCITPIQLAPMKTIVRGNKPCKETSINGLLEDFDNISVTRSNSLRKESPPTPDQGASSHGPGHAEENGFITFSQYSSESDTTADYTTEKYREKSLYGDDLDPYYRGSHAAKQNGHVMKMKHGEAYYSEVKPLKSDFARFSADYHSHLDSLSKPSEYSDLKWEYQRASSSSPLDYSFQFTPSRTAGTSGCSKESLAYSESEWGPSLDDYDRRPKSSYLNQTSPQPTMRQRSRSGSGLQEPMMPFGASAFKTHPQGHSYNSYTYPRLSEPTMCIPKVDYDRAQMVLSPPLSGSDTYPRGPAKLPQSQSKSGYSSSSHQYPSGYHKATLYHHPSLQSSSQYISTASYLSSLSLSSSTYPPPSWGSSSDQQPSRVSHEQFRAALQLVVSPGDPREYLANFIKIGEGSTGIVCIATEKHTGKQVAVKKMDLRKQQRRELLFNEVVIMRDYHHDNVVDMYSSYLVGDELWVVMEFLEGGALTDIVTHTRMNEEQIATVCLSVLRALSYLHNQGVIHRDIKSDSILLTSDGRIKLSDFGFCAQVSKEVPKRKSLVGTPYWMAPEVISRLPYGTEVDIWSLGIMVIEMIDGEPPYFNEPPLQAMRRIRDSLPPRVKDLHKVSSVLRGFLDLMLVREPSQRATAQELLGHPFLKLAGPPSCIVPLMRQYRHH

[19] = molecular target: Serine/threonine-protein kinase PAK 5 (Homo sapiens) (UniProt Q9P286); details: at 1 µM
[20] = molecular target: Serine/threonine-protein kinase PAK 6 (Homo sapiens) (UniProt Q9NQU5); details: at 0.1 µM;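 further: mean PAK6 inhibition reported from the GSK PKIS screen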
Sequence of Serine/threonine-protein kinase PAK 6 (Homo sapiens) (Q9NQU5 whole entry, looked up): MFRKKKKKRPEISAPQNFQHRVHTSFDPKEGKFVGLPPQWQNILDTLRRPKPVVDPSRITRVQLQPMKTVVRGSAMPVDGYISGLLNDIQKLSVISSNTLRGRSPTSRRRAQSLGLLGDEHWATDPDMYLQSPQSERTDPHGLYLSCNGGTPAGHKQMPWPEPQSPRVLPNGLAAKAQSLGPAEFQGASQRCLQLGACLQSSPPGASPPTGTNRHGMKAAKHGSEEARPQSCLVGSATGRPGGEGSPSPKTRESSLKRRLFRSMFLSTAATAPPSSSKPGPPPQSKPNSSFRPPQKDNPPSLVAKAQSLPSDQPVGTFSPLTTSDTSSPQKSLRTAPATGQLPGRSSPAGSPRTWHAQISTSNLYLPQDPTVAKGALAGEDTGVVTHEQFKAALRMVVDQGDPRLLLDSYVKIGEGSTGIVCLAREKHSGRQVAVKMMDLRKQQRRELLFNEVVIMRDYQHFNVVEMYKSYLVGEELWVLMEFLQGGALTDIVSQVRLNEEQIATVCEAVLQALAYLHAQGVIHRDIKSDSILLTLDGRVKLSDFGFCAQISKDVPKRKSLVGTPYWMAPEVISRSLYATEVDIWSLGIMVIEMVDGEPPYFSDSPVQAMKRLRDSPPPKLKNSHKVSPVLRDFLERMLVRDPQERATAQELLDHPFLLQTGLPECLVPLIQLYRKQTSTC

Sequence of Mitogen-activated protein kinase kinase kinase kinase 4 (Homo sapiens) (O95819 2-1239 limits assumed): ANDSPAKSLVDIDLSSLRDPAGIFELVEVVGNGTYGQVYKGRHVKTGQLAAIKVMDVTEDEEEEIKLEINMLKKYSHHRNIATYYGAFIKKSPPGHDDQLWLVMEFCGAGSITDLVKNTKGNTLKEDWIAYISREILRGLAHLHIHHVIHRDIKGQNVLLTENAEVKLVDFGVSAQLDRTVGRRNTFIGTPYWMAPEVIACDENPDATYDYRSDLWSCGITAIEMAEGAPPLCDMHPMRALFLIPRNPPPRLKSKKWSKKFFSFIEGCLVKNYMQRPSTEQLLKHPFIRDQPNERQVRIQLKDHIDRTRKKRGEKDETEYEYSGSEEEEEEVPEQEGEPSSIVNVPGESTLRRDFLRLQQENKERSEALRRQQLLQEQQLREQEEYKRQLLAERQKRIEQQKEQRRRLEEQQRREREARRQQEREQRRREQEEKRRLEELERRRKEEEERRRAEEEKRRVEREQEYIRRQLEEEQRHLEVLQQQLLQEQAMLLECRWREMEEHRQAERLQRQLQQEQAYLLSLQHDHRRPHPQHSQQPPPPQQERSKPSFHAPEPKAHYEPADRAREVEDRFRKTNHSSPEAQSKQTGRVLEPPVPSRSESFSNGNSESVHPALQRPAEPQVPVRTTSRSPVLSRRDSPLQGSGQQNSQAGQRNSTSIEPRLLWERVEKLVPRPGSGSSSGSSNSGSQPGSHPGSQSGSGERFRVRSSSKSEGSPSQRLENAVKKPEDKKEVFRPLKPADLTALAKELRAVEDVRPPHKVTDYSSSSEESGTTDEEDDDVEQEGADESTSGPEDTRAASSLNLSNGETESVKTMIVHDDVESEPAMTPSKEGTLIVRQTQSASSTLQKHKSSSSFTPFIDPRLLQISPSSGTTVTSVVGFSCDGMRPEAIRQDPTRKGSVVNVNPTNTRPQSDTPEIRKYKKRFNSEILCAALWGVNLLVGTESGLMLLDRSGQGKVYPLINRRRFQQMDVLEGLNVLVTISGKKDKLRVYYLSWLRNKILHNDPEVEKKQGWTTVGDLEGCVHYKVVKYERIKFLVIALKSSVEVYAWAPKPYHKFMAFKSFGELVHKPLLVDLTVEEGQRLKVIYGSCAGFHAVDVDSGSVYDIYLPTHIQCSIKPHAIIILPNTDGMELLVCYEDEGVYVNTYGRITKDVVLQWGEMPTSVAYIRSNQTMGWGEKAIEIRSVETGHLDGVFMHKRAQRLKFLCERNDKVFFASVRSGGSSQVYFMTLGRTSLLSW
Sequence of Dual specificity mitogen-activated protein kinase kinase 1 (Homo sapiens) (Q02750 whole entry): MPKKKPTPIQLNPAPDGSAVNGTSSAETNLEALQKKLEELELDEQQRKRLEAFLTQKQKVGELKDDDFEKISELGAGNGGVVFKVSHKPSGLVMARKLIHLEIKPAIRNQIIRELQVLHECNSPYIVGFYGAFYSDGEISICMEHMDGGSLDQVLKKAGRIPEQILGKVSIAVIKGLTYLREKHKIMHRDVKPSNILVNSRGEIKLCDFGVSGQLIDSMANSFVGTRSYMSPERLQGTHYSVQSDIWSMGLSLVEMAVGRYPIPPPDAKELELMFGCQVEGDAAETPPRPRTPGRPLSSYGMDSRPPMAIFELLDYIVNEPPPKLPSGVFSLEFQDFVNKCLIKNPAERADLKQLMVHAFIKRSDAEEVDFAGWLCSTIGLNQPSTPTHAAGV

Row | Structure (SMILES) | inhibition [1] [%] | inhibition [2] [%] | inhibition [3] [%] | inhibition [4] [%] | inhibition [5] [%] | inhibition [6] [%] | inhibition [7] [%] | inhibition [8] [%] | inhibition [9] [%] | inhibition [10] [%] | inhibition [11] [%] | inhibition [12] [%] | inhibition [13] [%] | inhibition [14] [%] | inhibition [15] [%] | inhibition [16] [%] | inhibition [17] [%] | inhibition [18] [%] | inhibition [19] [%] | inhibition [20] [%]
1 | NS(=O)(=O)c1cccc(-c2cc3ccncc3cc2OCc2ccccc2)c1 | 11.1 | 5.91 | 5.86 | 7.3 | 13.4 | 8 | 11.9 | 7.94 | 11 | -2.99 | -3.77 | 7.59 | 6.92 | 3.01 | 2.6 | 4.78 | 7.31 | -0.43 | -0.51 | -0.02
2 | CS(=O)(=O)CCNCc1nc(-c2ccc3ncnc(Nc4ccc(OCc5cccc(C(F)(F)F)c5)cc4)c3c2)cs1 | 3.34 | 1.13 | 0.13 | 2.9 | 4.39 | 3.31 | 6.13 | 4.17 | 6.28 | -0.02 | 1.5 | 1.25 | 3.12 | -0.05 | -0.1 | 2.76 | 5.04 | 2.81 | 1.26 | –
3 | O=S(=O)(CCOCc1ccc(-c2ccc3ncnc(Nc4ccc(OCc5cccc(F)c5)c(Cl)c4)c3c2)o1)c1ccccc1 | 7 | 2.11 | 3.33 | 3.54 | 5.66 | 4.3 | 7.99 | 0.99 | 5.7 | -0.04 | 0.25 | 4.98 | 5.84 | -0.35 | 0.7 | 0.57 | 2.12 | 0.21 | -1.3 | –
4 | COc1cc(Nc2nccc(-c3cnn4ncccc34)n2)cc(OC)c1 | 78.9 | 3.92 | 26.4 | 20.6 | 71.9 | 5.52 | 35.6 | 5.54 | 29.6 | 0.99 | 4.52 | -0.14 | 2.57 | -0.1 | 2.59 | 0.77 | 3.43 | -6.63 | 9.42 | -2.46
5 | Oc1cccc(-c2nc(-c3ccccc3)[nH]c2-c2ccncc2)c1 | 11.6 | 5.08 | 4.94 | 5.57 | 8.96 | 5.39 | 8.96 | 5.44 | 7.6 | 0.83 | 4.67 | 6.65 | 6.51 | 2.18 | 1.52 | 3.47 | 3.48 | 11.4 | 15.7 | –
6 | CC(C)c1ccc(Nc2nccc(-c3cnn4ncccc34)n2)cc1 | 18.7 | 2.79 | 9.57 | 3.97 | 14.6 | 4.71 | 20.1 | 5.07 | 18.6 | 0.23 | 2.8 | 2.05 | 3.55 | 1.06 | 0.9 | 1.95 | 2.33 | -3.7 | 2.48 | -6.25
7 | Nc1nccc(-c2c(-c3ccc(F)cc3)nn3cc(C(F)(F)F)ccc23)n1 | 2.37 | 1.8 | 0.93 | 1.74 | 1.52 | 0.23 | -0.05 | -0.79 | -0.81 | 0.43 | 0.4 | 0.65 | 2.14 | -2.44 | -1.84 | -0.02 | -0.21 | – | -2.91 | 3.48
8 | COc1cc(/C=N/Nc2ncnc3c2cnn3C(C)C)ccc1O | 21.4 | 2.16 | 1.21 | 6.6 | 19.1 | 1.8 | 7.78 | 1.29 | 8.02 | 0.35 | 3.49 | 3.62 | 2.53 | -0.56 | -0.45 | -3.86 | 1.26 | – | 4.69 | -0.32
9 | FC(F)(F)c1ccc(-c2nn3ncccc3c2-c2ccnc(Nc3ccc4c(c3)OCCO4)n2)cc1 | 12 | 1.64 | -1.13 | 2.9 | 11.5 | 3.87 | 7.46 | 4.21 | 8.12 | 6.19 | 7.92 | 4.61 | 0.84 | 1.32 | 1.42 | 3.69 | 4.75 | 6.24 | 11.3 | 9.3
10 | COC(=O)Nc1nc2cc(Oc3ccc(NC(=O)Nc4cccc(Br)c4)cc3)ccc2[nH]1 | 5.51 | 5.03 | 4 | 4.61 | 5.66 | 3.52 | 2.71 | 3.41 | 3.92 | 0.49 | 9.97 | -0.8 | 6.23 | 0.73 | 0.39 | 2.85 | 2.59 | -1.29 | -0.7 | -5.52
11 | OCc1ccc(-c2nc(-c3ccccn3)c(-c3ccc4c(c3)OCO4)[nH]2)cc1 | 6.4 | 5.12 | 4.13 | 5.77 | 7.23 | 6.59 | 6.27 | 8.49 | 4.84 | -1.45 | -2.75 | 3.25 | 7.25 | 2.61 | 2.79 | 4.79 | 5.17 | 1.77 | 0.71 | 3.79
12 | N#Cc1c(NC(=O)c2ccccc2F)sc2c1CCCC2 | -0.82 | 0.34 | -0.71 | -1.75 | -2.13 | -0.37 | 3.02 | -3.35 | 1.41 | -0.08 | 1.28 | -3.89 | 1.46 | -2.11 | -1.55 | -2.48 | -1.16 | -5.99 | -0.86 | 2.44
13 | Cc1cc(O)cc(C)c1/C=C/c1cncc(C(=O)N(C)C)c1 | 12.6 | 2.74 | 2.6 | 6.61 | 11.7 | 3.39 | 3.11 | 3.57 | 2.26 | 0.08 | 1.13 | 2.77 | 6.81 | 1.73 | 0.38 | -0.76 | 2.83 | 3.14 | 6.26 | 7.18
